TSHR agonist – qHTS Assay for Agonists of the Thyroid Stimulating Hormone Receptor; Thyrotropin receptor (Homo sapiens), P16473; HEK293-CNG-TSHR cells (CNG channel as cAMP sensor), membrane potential dye, cAMP; Potency, µM (highest dose often 57.1 µM), inactives show at the highest dose activation, actives largely listed as activators; hit rate 0.48% among 73,000; AID 926, 2007; active means well fitted activation curve with a large enough effect in the main read-out, with a control signal flat, not every such curve was filed as active; inconclusive means small, poorly fitted or top-dose-only effect, or a change in a side signal; inactive means no such curve, though single readings can be large or run the other way; % of control where 0% means no effect;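 further: the control signal comes from parental cells without the receptor; potency means the concentration at half of the fitted maximal effect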
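cAMP rise detected as CNG-channel membrane depolarization by fluorescent dye (emission 590 nm), 30 min after compound, following 60 min dye loading containing 100 uM RO 20-1724 at room temperature. Cells: TSHR/CNG HEK 293, with parental CNG HEK 293 as control.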
HEK293 cAMP cs – qHTS Assay for Agonists of the Thyroid Stimulating Hormone Receptor: Activators of Intracellular cAMP Concentrations in Parental HEK 293; Potency, µM (series often up to 57.1 µM), for the others: top-dose activation, hits mostly activators; hit rate 2.5% among 73,000; parental HEK293 CNG cAMP sensor, membrane potential fluorescence; further: potency means the concentration at half of the fitted maximal effect; % of control where 0% means no effect; nearly all actives have a fitted effect of over 55% in size
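Parental HEK 293 cells stably expressing a modified CNG channel (no TSHR) report cAMP rise as membrane depolarization. Membrane potential dye with 100 uM RO 20-1724 was loaded for 60 min at room temperature, then compound added for 30 min; fluorescence read at 590 nm.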
IkB sig inh – IkB Signaling. Potency, µM (titrated, usually from 57.1 µM), inactives show at the top dose IkBa stabilization activation. ABC-DLBCL IkBa-CBG/CBR dual luciferase ratio, 4 h; response scale: scaled: untreated 0%, proteasome inhibitor 100%. hit rate 0.04% among 110,000. AID 445, 2006; active means well fitted curve in the direction sought with a large enough effect in the signal ratio, not every such curve was filed as active; inconclusive means small, poorly fitted or top-dose-only effect, or a change in a side signal; the % refers to the signal ratio;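 further: potency means the concentration at half of the fitted maximal effect; the direction sought is a rising ratio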
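Luminescence ratio of IκBα-fused green versus native red beetle luciferase in OCI-Ly3 cells, 4 h post-doxycycline with compound; red signal alone, scaled from basal (0%) to zero light (-100%), flagged nonspecific or cytotoxic effects.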
p53ts 32C kill – qHTS Screen for Compounds that Selectively Target Cancer Cells with p53 Mutations: Cytotoxicity of p53ts Cells at the Permissive Temperature; Potency, µM (series often up to 46.1 µM), without a hit: top-dose activity change, negative = cytotoxicity, hits mostly cytotoxic; H1299-p53A138V at 32C, ATP luminescence viability, 24 h; hit rate 0.93% among 130,000;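 further: potency means the concentration at half of the fitted maximal effect; 0% = DMSO and -100% = full killing by reference compound; nearly all actives have a fitted effect of over 55% in size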
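H1299-p53 A138V cells (temperature-sensitive p53) exposed 24 h to up to 46 uM compound at 32C, where p53 is wild-type in conformation. Viability read as ATP luminescence and normalised to DMSO and 100 uM tamoxifen. AC50 fitted with the Hill equation.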
p53ts 39C tox – qHTS Screen for Compounds that Selectively Target Cancer Cells with p53 Mutations: Cytotoxicity of p53ts Cells at the Nonpermissive Temperature; H1299-p53A138V viability at 39C, ATP luminescence, 24 h; Potency, µM (series often up to 46.1 µM), inactives show top-dose activity change, negative = cell killing, hits mostly cytotoxic; hit rate 1.5% among 130,000; further: potency means the concentration at half of the fitted maximal effect; on the % scale 0 is the no-effect control and ±100 the full control effect; nearly all actives have a fitted effect of over 55% in size
Peg3 imprint – qHTS Assay for Compounds that Induce Erasure of Genomic Imprints. mouse ES Peg3-LacZ reporter, beta-gal luminescence, 40 h. Potency, µM (top dose mostly 60.7 µM), for the others: top-dose activity change, positive = activation, hits mostly activators. hit rate 0.02% among 110,000; further: potency means the concentration at half of the fitted maximal effect
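Each well holds 300 Peg3LacZ-Neo (maternal) female ES cells incubated 40 h at 37C, 5% CO2. LacZ is measured by BetaGlo luminescence, with AC50 and maximum efficacy derived from dose-response curves.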
HEK293 cAMP cnt – Confirmation Concentration-Response Assay for Agonists of the Thyroid Stimulating Hormone Receptor: Activators of Intracellular cAMP Concentrations in Parental HEK 293. shares compounds with TSHR agonist. parental HEK293 CNG biosensor, cAMP membrane potential fluorescence. activity change, negative = inhibition, % at 32.9 µM. 150 tested, under 10 active. AID 953, 2007
The depositor's hits bear a star; [ ] = dose if it differs, or a comment. Only some compounds are listed: those with a hit (about 3.1% of all), similar ones and a draw of the others. Unless noted, the call rests on the fitted dose curve; in most records, active means well fitted curve in the direction sought with a large enough effect; inconclusive means small, poorly fitted or top-dose-only effect, or another doubt; inactive means no such curve, though single readings can be large; an effect the other way counts as inactive or inconclusive.

For O=C(Nc1cccc(-c2nnc(-c3ccccc3)o2)c1)c1ccc(Br)o1 the results were TSHR agonist inconclusive, HEK293 cAMP cs inconclusive, IkB sig inh inconclusive, p53ts 32C kill inconclusive, p53ts 39C tox 25.1µM* and Peg3 imprint -22.6%.
For CC(=O)OC[C@@H]1O[C@H](C/C=N\OC[C@@H](O)[C@H]2O[C@H]3OC(C)(C)O[C@H]3[C@@H]2O)C=C[C@@H]1OC(C)=O the results were TSHR agonist 13.0%[11.4 µM], HEK293 cAMP cs 2.1%[11.4 µM], p53ts 32C kill -2.1%[9.22 µM] and p53ts 39C tox -4.3%[9.22 µM].
Screening CCCc1cc(N2CCN(c3ccccc3F)CC2)n2cnnc2n1 returned IkB sig inh inconclusive, p53ts 32C kill -8.2%, p53ts 39C tox 8.0% and Peg3 imprint -16.0%[10.9 µM].
Screening Cc1ccc2oc(C(=O)Nc3cccc(Cl)c3)cc(=O)c2c1 returned IkB sig inh -1.5%, p53ts 32C kill 3.5%, p53ts 39C tox -8.9% and Peg3 imprint -0.8%[10.9 µM].
`O=C(COC(=O)c1ccco1)NCc1ccco1` gave TSHR agonist inconclusive, HEK293 cAMP cs inconclusive, IkB sig inh inconclusive, p53ts 32C kill 6.1%, p53ts 39C tox 1.9% and Peg3 imprint -7.0%.
`CN(Cc1ccccc1)c1nc2c(c(=O)[nH]c(=O)n2C)n1C` gave TSHR agonist -3.0%, HEK293 cAMP cs -6.2%, IkB sig inh 0.3%, p53ts 32C kill -2.0%, p53ts 39C tox 9.0% and Peg3 imprint -1.1%.
`CCc1ccc(CN2C(=O)c3ccccc3C2C(=O)NC2CCCCCC2)cc1` (stereo not drawn) gave IkB sig inh inconclusive, p53ts 32C kill 11.6%, p53ts 39C tox 1.4% and Peg3 imprint 8.6%[10.9 µM].

Compound activity deposited in PubChem by National Center for Advancing Translational Sciences (NCATS).
